Values joined by “and” are separate entries in the source; they are usually repeats but may differ in a detail not shown here. Identical values can stand only once. Results filed as inconclusive are left out. Active and inactive are the calls of the source. Unless noted, the limit is not given here; nearly all actives have AC50 up to about 26 µM.
Legend:
[1] = growth inhibition of DIPG cells – cell-based, MIPE4.0 library, CellTiter-Glo luminescence, qHTS (AID 1347066; cut-off not given, nearly all actives have AC50 up to about 30 µM;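 also: cells exposed to compound for 48 hours before readout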); conditions: SU-DIPG-VI viability, CellTiter-Glo ATP luminescence
[2] = target: NAD(+) hydrolase SARM1 (Homo sapiens) (UniProt Q6SZW1); assay: blocking NAD cleavage by SARM1 SAM-TIR – cell lysate, NAD-Glo luminescence (AID 1508614;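 active = compound whose remaining NAD level is above about 45 nM, limit read from the data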;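 also: higher remaining NAD means stronger inhibition of SARM1 NADase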); conditions: SAM-TIR HEK293T lysate NADase, at 1 µM, stronger effect = higher value
[3] = growth inhibition of DIPG cells – cell-based, MIPE5.0 library, qHTS (AID 1347068; cut-off not given, nearly all actives have IC50 up to about 30 µM;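 as to IC50: cells exposed to compound for 48 hours before viability readout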); conditions: SU-DIPG-XXV viability
[4] = JHH-DIPG-1 glioma cell viability, MIPE5.0 library, CellTiter-Glo luminescence, qHTS (AID 1347067); conditions: JHH-DIPG-1 glioma viability, CellTiter-Glo ATP luminescence;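 also: cells exposed to compound for 48 hours before readout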
[5] = viability loss with induced miR-34 in A549 – imaging, A549 dox-inducible miR-34, nuclei and caspase counts, primary screen (AID 1347080;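 active = compounds whose cell count with miR-34 switched on is under 0.7 times the count with it off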); conditions: A549 miR-34 inducible, Hoechst nuclei count, 48 h
[6] = MELAS cybrid and Rieske KO viability enhancers – cell-based, MELAS cybrids, Rieske KO mouse fibroblasts, CellTiter-Glo, primary screen (AID 1508586;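 active = mean z-score across replicates of 1.96 or higher in either the MELAS or the Rieske mutant cell line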;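 also: z relative to plate mean and SD of compound and empty wells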); conditions: low glucose
[7] = P. berghei load reduction in hepatocytes – cell-based, HepG2, luciferase luminescence, HepG2 viability, primary screen (AID 624349; in the data active = parasite load remaining mostly below about 12%, no sharp cut-off; inactive = mostly above about 10%;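 also: 100% = mean of DMSO negative control wells on the same plate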); conditions: P. berghei liver stage in HepG2, luciferase luminescence, concentration not given here; parasite load remaining: stronger effect = lower value; viability: measured here: HepG2 viability without parasites
[8] = compounds altering HSF1 focus formation in cells – imaging, Selleck Cancer Library (AID 1347162; in the data active = plate-normalised HSF1 focus index below about 0.46); conditions: human cells, HSF1 nuclear foci imaging, at 10 µM; SSMD: measured here: HSF1 foci SSMD mean; cell count: measured here: cell number; plate-normalised HSF1 focus index: stronger effect = lower value
[9] = liver-stage malaria parasite load reduction – cell-based, known kinase inhibitor set, luminescence, hepatoma host viability (AID 624392; call rule not given here;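 also: infected cells incubated roughly two days before readout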); conditions: Plasmodium liver stage in hepatoma cells, luciferase luminescence, concentration not given here; liver cell % of control: measured here: host liver cell viability; parasite % of control: stronger effect = lower value
[10] = test system: Hepatitis C virus NS3 helicase; assay: blockers of NS3h binding to ssDNA – biochemical, fluorescence polarization, LOPAC1280 library, primary screen (AID 687035; in the data active = inhibition above about 37%); conditions: Purified HCV NS3 helicase, Cy5-dT15 ssDNA binding fluorescence polarization; stronger effect = higher value; concentration not given here
[11] = compounds altering Cy5-DNA-NS3h complex signal – biochemical, LOPAC1280, artefact control for HCV NS3 helicase inhibitor project (AID 687037; call rule not given here); conditions: Cy5-DNA-NS3h complex fluorescence interference counterscreen
[12] = blockers of cellular phospholipid synthesis – cell-based, LOPAC library, screen 4, primary screen (AID 1347384; call rule not given here); conditions: animal cells, phospholipid biosynthesis inhibition screen; at 10 µM
[13] = galactose survival enhancers in mitochondrial complex I cybrids – cell-based, galactose medium, ATP luminescence, primary screen (AID 1645843;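 active = z-score of at least 1.8 in each of two replicates, scored against plate mean and spread of sample wells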;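 also: positive z means more ATP and so rescue of galactose-driven cybrid death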); conditions: complex I mutant cybrid cells, 72 h, stronger effect = higher value
[14] = stronger effect = lower value, cell number ratio, induced over uninduced
[15] = measured here: relative caspase fold change +Dox/-Dox
[16] = measured here: total cells with miR-34 induction, stronger effect = lower value
[17] = measured here: total cells without miR-34 induction

Chain of NAD(+) hydrolase SARM1 (Homo sapiens) (Q6SZW1 whole entry, looked up): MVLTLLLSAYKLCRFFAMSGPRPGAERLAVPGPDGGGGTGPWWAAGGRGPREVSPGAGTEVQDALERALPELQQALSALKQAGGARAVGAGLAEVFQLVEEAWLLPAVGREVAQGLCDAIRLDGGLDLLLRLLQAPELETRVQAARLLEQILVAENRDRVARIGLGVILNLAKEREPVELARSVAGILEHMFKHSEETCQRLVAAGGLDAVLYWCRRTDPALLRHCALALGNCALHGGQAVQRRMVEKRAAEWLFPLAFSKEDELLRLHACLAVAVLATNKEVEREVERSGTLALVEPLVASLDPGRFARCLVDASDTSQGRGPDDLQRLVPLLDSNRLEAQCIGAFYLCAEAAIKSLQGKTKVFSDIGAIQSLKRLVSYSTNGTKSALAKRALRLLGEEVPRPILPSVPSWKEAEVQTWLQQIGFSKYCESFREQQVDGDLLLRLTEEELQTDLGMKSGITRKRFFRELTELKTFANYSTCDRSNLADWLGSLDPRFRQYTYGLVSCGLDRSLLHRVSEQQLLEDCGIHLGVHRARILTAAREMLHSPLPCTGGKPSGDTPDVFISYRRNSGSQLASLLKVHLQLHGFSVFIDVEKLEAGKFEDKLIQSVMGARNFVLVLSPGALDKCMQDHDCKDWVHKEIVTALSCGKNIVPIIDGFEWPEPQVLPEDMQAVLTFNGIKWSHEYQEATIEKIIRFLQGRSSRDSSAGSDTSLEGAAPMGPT

CC(C)OC(=O)CCC/C=C\C[C@@H]1[C@@H](/C=C/[C@@H](O)COc2cccc(C(F)(F)F)c2)[C@H](O)C[C@@H]1O
AC50 [1]: 23.5 µM (active)
remaining NAD [2]: 10 nM (inactive)

C[C@]12CCC3[C@@H](CC[C@H]4NC(=O)C=C[C@]34C)[C@@H]1CC[C@@H]2C(=O)Nc1cc(C(F)(F)F)ccc1C(F)(F)F (stereo not given in full)
outcome [3]: inactive

Cc1ccc2cc(-c3c(C)ccc(C(=O)c4c(-c5ccccc5)n(C)n(-c5ccccc5)c4=O)c3N)ccc2n1
outcome [4]: inactive
outcome [3]: inactive

CCNC(=O)Nc1ncc(-c2cc(-c3c(C)cc(OC)cc3C)nc(-c3cnccn3)n2)s1
outcome [4]: inactive
outcome [3]: inactive

CS(=O)(=O)c1ccc(-c2cnc(NCc3ccco3)n3cnnc23)cc1
AC50 [4]: 20.9 µM (active)

O=C(Nc1cccnc1)c1cc(-c2ccnc(F)c2)ccc1OCc1ccccc1
AC50 [4]: 18.6 µM (active)

Cn1cc(-c2ccc(-c3cncc(Cl)c3N3CCC4(CCNC4=O)CC3)cc2)cn1
outcome [4]: inactive
outcome [3]: inactive

Cn1cc(-c2cnn3c(N)c(Br)c(C4CCCNC4)nc23)cn1 (stereo not given)
outcome [4]: inactive
fold change [5, 14]: 0.949 (inactive)
fold change [5, 15]: 0.873
cell count [5, 16]: 6160
cell count [5, 17]: 6490
z-score ([6]; MELAS cybrid survival, CellTiter-Glo 48 h, stronger effect = higher value): 0.0709 (inactive)
z-score ([6]; Rieske KO mouse fibroblast survival, CellTiter-Glo 72 h): -0.322

Cc1cccc(/C=N/Nc2cc(N3CCOCC3)nc(OCCc3ccccn3)n2)c1
outcome [4]: inactive

O=C(O)CC1CCC(c2ccc(-c3ccc(Nc4ccc(C(F)(F)F)nc4)cn3)cc2)CC1 (stereo not given)
outcome [3]: inactive

NC(=O)c1ccc2nc(-c3ccc(Oc4ccc(Cl)cc4)cc3)[nH]c2c1
parasite load remaining [7]: 38.6% (inactive)
viability [7]: 91.3%
outcome [1]: inactive
outcome [3]: inactive
SSMD [8]: 0.89
cell count [8]: 6720
plate-normalised HSF1 focus index [8]: 1.06 (inactive)

CCC1CCCCN1C(=O)n1ncc(C(O)(c2ccccc2)c2ccccc2)n1 (stereo not given)
outcome [3]: inactive

COCC(=O)NC/C=C/c1ccc2ncnc(Nc3ccc(Oc4ccc(C)nc4)c(C)c3)c2c1
outcome [4]: inactive

N#CN1CCC[C@@H](n2nc(-c3ccc(Oc4ccc(F)cc4F)cc3)c(C(N)=O)c2N)C1
outcome [4]: inactive
outcome [3]: inactive

OCCC#Cc1nc(-c2ccc(F)cc2)c(-c2ccncc2)n1CCCc1ccccc1
liver cell % of control [9]: 306% and 93.3% and 95.7%
parasite % of control [9]: 3.85% (inactive) and 44.3% (inactive) and 36.9% (inactive)
AC50 [4]: 26.3 µM (active)
outcome [3]: inactive

CCN1/C(=C/C(C)=O)Sc2ccc(OC)cc21
parasite load remaining [7]: 36.4% (inactive)
viability [7]: 92.3%
inhibition [10]: -4% (inactive)
fluorescence ratio (interference) [11]: 0.9 (inactive)
outcome [4]: inactive
outcome [3]: inactive
fold change [5, 14]: 1.04 (inactive)
fold change [5, 15]: 1.19
cell count [5, 16]: 7360
cell count [5, 17]: 7040
outcome [12]: inactive
z-score [13]: 0.785 (inactive)

C#CCC(Cc1cnc2nc(N)nc(N)c2n1)c1ccc(C(=O)N[C@@H](CCC(=O)O)C(=O)O)cc1 (stereo not given in full)
outcome [4]: inactive

CC1CCN(c2cc(N3CCN(C)CC3)ccc2NC(=O)c2cc(C#N)c[nH]2)CC1
outcome [1]: inactive
outcome [3]: inactive

CC1Cc2ccccc2N1C(=O)Cc1nc(N2CCOCC2)cc(=O)[nH]1 (stereo not given)
outcome [4]: inactive

O=C(Nc1cccc(Br)c1)c1cccc(S(=O)(=O)N2CCCCCC2)c1
outcome [1]: inactive

NC(=O)c1nnn(Cc2cc(Cl)c(C(=O)c3ccc(Cl)cc3)c(Cl)c2)c1N
AC50 [1]: 18.7 µM (active)

COc1cc2c(NC3CCN(C4CCCCC4)CC3)nc(N3CCCN(C(C)C)CC3)nc2cc1OCCCN1CCCCC1
IC50 [3]: 5.9 µM (active)

CC(=O)O/N=C1\C(=O)N(Cc2cc(Cl)ccc2Cl)c2ccc(Cl)cc21
AC50 [4]: 23.5 µM (active)
IC50 [3]: 8.33 µM (active)

CC(C)C[C@H](NC(=O)[C@H](Cc1ccccc1)NC(=O)OCc1ccccc1)C(=O)C=O
outcome [4]: inactive

CC/C(=C(/c1ccc(/C=C/C(=O)O)cc1)c1ccc2[nH]ncc2c1)c1ccc(F)cc1Cl
AC50 [4]: 26.3 µM (active)

C[C@H]1CC2[C@@H]3CCC4=CC(=O)C=C[C@]4(C)[C@@]3(F)[C@@H](O)C[C@]2(C)[C@@]1(O)C(=O)CO (stereo not given in full)
outcome [4]: inactive
outcome [3]: inactive

From PubChem BioAssay
